# Results taken from patent US20210230599, “STEM-LOOP COMPOSITIONS AND METHODS FOR INHIBITING INTERLEUKIN-8” (VITRISA THERAPEUTICS, INC., published 2021).
# Molecular target: Interleukin-8 (IL8, CXCL8), C-terminal His-tagged (Homo sapiens, UniProt P10145 SEQ:1-72)
# Test: competition; competition TR-FRET
# Settings: tags: C-terminal 6xHis (Sino Biological); ssRNA; 2'-F G, 2'-OMe A/C/U, 5' C6NH2, 3' idT
# Protocol: Activity of each of these variants were tested using a time resolved competition TR-FRET assay in which the labeled parent Aptamer 3 was competed with increasing concentrations of unlabeled variants for binding to IL8 (FIG. 14). Briefly, 2-fold dilutions of thermally equilibrated aptamers were made in TR-FRET Buffer (50 mM MOPS, pH 7.4, 125 mM NaCl, 5 mM KCl, 50 μM CHAPS, 0.1 mg/mL BSA, 1 mM CaCl₂, and 1 mM MgCl₂). 5 μL of aptamer or control solution was added to 5 μl mix of 10 nM C-terminal His-tagged-IL8, 60 nM ALEXA FLUOR® 647-labeled Aptamer, and 5 nM anti-His-Eu (Perkin Elmer) in a black wall low volume 384 well plate (Greiner). For control, 5 μl of 1000-fold excess of unlabeled parent aptamer or 5 μl TR-FRET buffer alone was added to the mix of ALEXA FLUOR® 647-labeled aptamer, His-IL8, and anti-His-Eu. The plate was covered with a plate seal and subsequently incubated in the dark for 1 hour at room temperature. The plate was read on a Biotek CYTATION™ 5 plate reader. […]
# To better understand the sequence requirements and confirm the stem structures of members of the Aptamer 8 family as determined from sequence covariation analysis from both the primary and secondary (degenerate) selections, a series of variants which included mutations and deletions to the predicted stems (Tables 45 and 46) were synthesized and screened. […]
row,Sequence,binding signal
1,CGGUGGGAAAUGUGAGAUGGGUUACCG,~2.5 fold worse than Aptamer 8
2,CGGCGGGAAAUGUGAGAUGGGUUGCCG,~2.5 fold worse than Aptamer 8
